# Active and inactive are the calls of the source.
# Test: E. coli acrAB mutant growth effects, primary screen, E. coli filamentation inducers, strain DRC39, OD650, 48 h (AID 1179);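 also: screen aims at cell division blockers that make cells filament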
# Details: E. coli DRC39 delta-acrAB growth, higher = more signal, called active from +8 up or from −8 down
row,SMILES,z-score
1,N#Cc1ccc(-c2cccc(=O)o2)cc1,-0.0301 (inactive)
2,COCCOC(=O)N1C(=O)[C@@]2(c3ccccc31)[C@H](C(=O)N1CCN(c3ncccn3)CC1)[C@H]1C(=O)O[C@H](c3ccccc3)[C@H](c3ccccc3)N1[C@@H]2c1ccccc1OCCO,0.611 (inactive)
3,NC(=O)NCC#Cc1ccc2c(c1)[C@]1(C(=O)N2)[C@H](c2ccc(OCCO)cc2)N2[C@H](c3ccccc3)[C@H](c3ccccc3)OC(=O)[C@H]2[C@@H]1C(=O)O,-0.533 (inactive)
4,COC(=O)[C@@]1(Cc2ccc(OC)cc2)[C@H]2c3cc(C(=O)N(C)C)[nH]c3C[C@H]2CN1C(=O)c1ccccc1,0.192 (inactive)

# Test: RPMI8226 myeloma cell viability, profiling panel, resazurin fluorescence, basal, 24 h, PK04 Diversity Set (AID 1180);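 also: RPMI8826 multiple myeloma cell line at 5000 cells per well; test concentration not given here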
# Details: higher = more signal
row,SMILES,z-score
1,COc1cc(OC)c(C(O)C2C=CC3C(=O)N(c4ccccc4)C(=O)C3N2Nc2ccc(C(C)C)cc2)cc1Br (stereo unspecified),0.289
2,CC(C)c1nc2cc(Br)ccc2c(=O)o1,0.0076
3,CN1C(=O)[C@@H]2[C@@H](CC(COc3ccccc3)=C3[C@@H](CCc4ccccc4)OB(O)C[C@@H]32)C1=O,-0.861
4,O=C(NCCN1CCOCC1)[C@@H]1c2ccccc2C(=O)N(Cc2ccc(OC(F)(F)F)cc2)[C@H]1c1ccc(CO)cc1,0.546
5,CN(C)c1ccc(C(O)C2C=CC3C(=O)N(Cc4ccccc4)C(=O)C3N2n2cnnc2)cc1 (stereo unspecified),-0.268
6,CC(C)C(O)C1C=CC2C(=O)NC(=O)C2N1Nc1ccccn1 (stereo unspecified),-1.23
7,COc1ccc([Si](C)(C)[C@@H]2[C@@H](CC(=O)N3Cc4ccccc4C[C@H]3CO)O[C@]3(C(=O)N(Cc4ccc(N5CCOC5=O)cc4)c4ccccc43)[C@H]2C)cc1,-0.504

# From PubChem BioAssay
